Assay results taken from the supplement of paper PMC12024424.
Where a name gives a salt, the structure may show the parent alone.

Each molecule was assayed on Staphylococcus aureus Sa2 (MRSA, cystic fibrosis isolate) (assay: growth reduction vs untreated control (viable cell count); higher = stronger antibacterial activity; extreme values may be limits of the assay). Conditions: 0.1 mM; 24 h.
Procedure: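 Single-dose screen of the MedChem Express Drug Repurposing Library (0.1 mM, 1% DMSO) against planktonic MRSA S. aureus Sa2 (CF isolate) in TSB in 96-well plates, 37 °C aerobic, 24 h. Assays were run in triplicate and repeated twice.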

| SMILES | growth reduction [%] |
| --- | --- |
| Clc1ccccc1C(c1ccccc1)(c1ccccc1)n1ccnc1 [Clotrimazole] | 100 |
| O=c1[nH]c(=O)n([C@H]2C[C@H](O)[C@@H](CO)O2)cc1F [Floxuridine] | 100 |
| Oc1c(Br)cc(Br)c2cccnc12 [Broxyquinoline] | 100 |
| CC(C)(C)Cn1c(N)nc2ccc(-c3[nH]c(C(C)(C)C)nc3-c3ccc(F)cc3)nc21 [Ralimetinib dimesylate] | 97 |
| C=C[C@@H]1C[C@]1(NC(=O)[C@@H]1C[C@@H]2CN1C(=O)[C@H](C(C)(C)C)NC(=O)O[C@@H]1C[C@H]1CCCCCc1nc3ccc(OC)cc3nc1O2)C(=O)NS(=O)(=O)C1CC1 [Grazoprevir potassium salt] | 100 |
| CN1CC[C@@H](NC(=O)Nc2ccc(C#N)cc2)C[C@@H]1c1nc2ccccc2[nH]1 [Glasdegib] | 98 |
| CN(C(=O)CN(CCO)CC(=O)N(C)C(C)(C)Cc1ccccc1)C(C)(C)Cc1ccccc1 [Oxethazaine] | 100 |
| CNC(=O)c1cc(Oc2ccc(NC(=O)Nc3ccc(Cl)c(C(F)(F)F)c3)cc2)ccn1 [Sorafenib] | 100 |
| CC[C@H](C)C(=O)O[C@H]1C[C@@H](C)C=C2C=C[C@H](C)[C@H](CC[C@@H]3C[C@@H](O)CC(=O)O3)[C@H]21 [Lovastatin] | 100 |
| O=c1[nH]cnc2c1cnn2[C@@H]1O[C@H](CO)[C@@H](O)[C@H]1O [Allopurinol riboside] | 100 |
| Cn1cnc([N+](=O)[O-])c1C[N+](C)(C)C/C=C/C(=O)Nc1cc2c(Nc3ccc(Cl)c(Br)c3)ncnc2cn1 [Tarloxotinib (bromide)] | 100 |
| Cc1cnc(NC(=O)Nc2cc(Br)c(C)cc2OC[C@@H]2CNCCO2)cn1 [Rabusertib] | 100 |
| C[C@@H](NCCCc1cccc(C(F)(F)F)c1)c1cccc2ccccc12 [Cinacalcet (hydrochloride)] | 100 |
| CO[C@H](C(=O)[C@@H](O)[C@@H](C)O)[C@@H]1Cc2cc3cc(O[C@H]4C[C@@H](O[C@H]5C[C@@H](O)[C@H](O)[C@@H](C)O5)[C@H](O)[C@@H](C)O4)c(C)c(O)c3c(O)c2C(=O)[C@H]1O[C@H]1C[C@@H](O[C@H]2C[C@@H](O[C@H]3C[C@](C)(O)[C@H](O)[C@@H](C)O3)[C@@H](O)[C@@H](C)O2)[C@H](O)[C@@H](C)O1 [Plicamycin] | 100 |
| CN1CCCN=C1/C=C/c1cccs1 [Pyrantel (pamoate)] | 96 |
| Nc1ccn([C@@H]2O[C@H](CO)[C@@H](O)C2(F)F)c(=O)n1 [Gemcitabine (hydrochloride)] | 100 |
| Cc1cc(Nc2ncnc3ccc(NC4=NC(C)(C)CO4)cc23)ccc1Oc1ccn2ncnc2c1 [Tucatinib] | 92 |
| CCCCc1oc2ccc(NS(C)(=O)=O)cc2c1C(=O)c1ccc(OCCCN(CCCC)CCCC)cc1 [Dronedarone (Hydrochloride)] | 100 |
| O=C(NCC12CC3CC(CC(C3)C1)C2)c1cc(CCCNCCCO)ccc1Cl [AZD9056 (hydrochloride)] | 100 |
| c1ccc(-c2ccc(C(c3ccccc3)n3ccnc3)cc2)cc1 (stereo not given) [Bifonazole] | 100 |

| SMILES | growth reduction [%] |
| --- | --- |
| CN(C)CCOc1ccc(/C(=C(/CCCl)c2ccccc2)c2ccccc2)cc1 [Toremifene (citrate)] | 100 |
| O=C(NCc1c(F)cc(F)cc1F)c1cn2c(c(O)c1=O)C(=O)N1[C@H]3CC[C@H](C3)O[C@@H]1C2 [Bictegravir] | 100 |
| O=C(OCC(O)CO)c1ccccc1Nc1ccnc2cc(Cl)ccc12 (stereo not given) [Glafenine] | 100 |
| CS(=O)(=O)c1ccc([C@@H](O)[C@@H](CF)NC(=O)C(Cl)Cl)cc1 [Florfenicol] | 100 |
| CCc1nc(-c2cccc(C)c2)c(-c2ccnc(NC(=O)c3ccccc3)c2)s1 | 100 |
| CCCCCCCCCCCCCCCC[N+](C)(C)CCN(Cc1ccc(OC)cc1)c1ncccn1 [Thonzonium (bromide)] | 100 |
| Clc1ccc(CSC(Cn2ccnc2)c2ccc(Cl)cc2Cl)cc1 (stereo not given) [Sulconazole (nitrate)] | 100 |
| CC(=O)OC[C@H]1O[C@@H]([S-])[C@H](OC(C)=O)[C@@H](OC(C)=O)[C@@H]1OC(C)=O.CCP(CC)CC.[Au+] [Auranofin] | 100 |
| Cc1cc([C@H](C)Nc2nccc(N3C(=O)OC[C@@H]3[C@@H](C)F)n2)ncc1-c1ccnc(C(F)(F)F)c1 | 97 |
| CCc1cc(-c2noc(-c3cc(OC)nc(C4CCCC4)c3)n2)cc(C)c1OC[C@@H](O)CO [Cenerimod] | 100 |
| CC(C)OC(=O)CCC/C=C\C[C@@H]1[C@@H](/C=C/[C@@H](O)COc2cccc(C(F)(F)F)c2)[C@H](O)C[C@@H]1O [Travoprost] | 100 |
| Cc1cn(-c2cc(NC(=O)c3ccc(C)c(Nc4nccc(-c5cccnc5)n4)c3)cc(C(F)(F)F)c2)cn1 [Nilotinib] | 92 |
| C#C[C@]1(O)CC[C@H]2[C@@H]3CCc4cc(OC5CCCC5)ccc4[C@H]3CC[C@@]21C [Quinestrol] | 99 |
| CC1(C)S[C@@H]2[C@H](NC(=O)[C@H](N)c3ccccc3)C(=O)N2[C@H]1C(=O)OCOC(=O)[C@@H]1N2C(=O)C[C@H]2S(=O)(=O)C1(C)C [Sultamicillin (tosylate)] | 100 |
| Cc1cccc(Nc2ccccc2C(=O)O)c1C [Mefenamic acid] | 100 |
| COc1cccc2c1C(=O)c1c(O)c3c(c(O)c1C2=O)C[C@@](O)(C(=O)CO)C[C@@H]3O[C@H]1C[C@H](N)[C@H](O)[C@H](C)O1 [Doxorubicin (hydrochloride)] | 100 |
| Nc1ccc2cc3ccc(N)cc3nc2c1 [Proflavine (hemisulfate)] | 100 |
| COc1ccc(CN2CCN(C(c3ccc(F)cc3)c3ccc(F)cc3)CC2)c(OC)c1OC [Lomerizine dihydrochloride] | 98 |
| Clc1ccc(Nc2nnc(Cc3ccncc3)c3ccccc23)cc1 [Vatalanib (dihydrochloride)] | 100 |
| CCCCCCCC/C=C/CCCCCCCC(=O)OC[C@H]1O[C@@H](n2ccc(N)nc2=O)C(F)(F)[C@@H]1O [Gemcitabine (elaidate)] | 100 |
